Measurements from PubChem BioAssay AID1259421 (Broad Institute, 2018).
Where “and” joins values, the source holds several entries; their conditions need not be identical. Equal values may be shown once. The campaign covered roughly 6,400 compounds. About 610 (9.5%) were called active. Cut-off read from the data, not from the text of the source: active = activity change below about -70%; inconclusive = no clear call, values can overlap the other calls; inactive = above that. This excerpt belongs to a sample that is enriched for actives. Where a structure was tested more than once in an assay, its records may differ in their call. Where a SMILES comes first, the peptide text is derived from it. Bridges are numbered along the chain shown (N, C = ends). [ ]: non-standard residue; d: D form. The star is where a group is joined. ξ: configuration not given here. Heptanoyl(6-Me) = CC(C)CCCCC(=O)*; ξDab = NCCC(N)C(=O)O; ξT = CC(O)C(N)C(=O)O

Assay: Toxoplasma gondii ME49Luc growth in HeLa cells, luciferase, no IFN-y, primary screen (AID 1259421)
Details: T. gondii ME49Luc in HeLa, 72 h, stronger effect = lower value, concentration not given here
In the case of `Cn1ccc2cc(NC(=O)Nc3cccnc3)ccc21`, the activity change, negative = inhibition is reported as 22.9% (inactive) and -13.9% (inactive). For `CN1CCN(C2CCN(C(=O)Nc3cc(Oc4ccc(NC(=O)C5(C(=O)Nc6ccc(F)cc6)CC5)c(F)c4)ccn3)CC2)CC1`, the activity change, negative = inhibition was -66.6% (inactive). For `OC1(c2ccc(Cl)c(C(F)(F)F)c2)CCN(CCCC(c2ccc(F)cc2)c2ccc(F)cc2)CC1`, the activity change, negative = inhibition was -65.8% (inactive) and -91.8% (active). With `COc1cc(O)c(C)c(O)c1` the activity change, negative = inhibition was 11% (inactive). With `Cc1[nH]c2ccccc2c1CCNCc1ccc(/C=C/C(=O)NO)cc1` the activity change, negative = inhibition was -73.2% (active) and -76.5% (active). For `C/C(=C/c1ccc(C(=O)O)cc1)c1ccc2c(c1)C(C)(C)CCC2(C)C`, the activity change, negative = inhibition was -3.41% (inactive). For `CC(C)C[C@H](NC(=O)[C@@H](Cc1c[nH]c2ccccc12)NC(=O)[C@H](Cc1ccc(O)cc1)NC(=O)[C@H](CO)NC(=O)[C@H](Cc1c[nH]c2ccccc12)NC(=O)[C@H](Cc1cnc[nH]1)NC(=O)[C@@H]1CCC(=O)N1)C(=O)N[C@@H](CCCN=C(N)N)C(=O)N1CCC[C@H]1C(=O)NCC(N)=O`, the activity change, negative = inhibition was -22.2% (inactive). In the case of `c1ccc2c(c1)CCCc1cc(NCCN3CCOCC3)nnc1-2`, the activity change, negative = inhibition is reported as 12.2% (inactive). In the case of `CCc1ccccc1OC[C@@H](O)CN[C@H]1CCCc2ccccc21`, the activity change, negative = inhibition is reported as 23.1% (inactive) and 15.7% (inactive). With `C[C@@]1(C(=O)Nc2ccc(F)nc2)CCCN1c1nc(Nc2cc(C3CC3)[nH]n2)c2cccn2n1` the activity change, negative = inhibition was -54.4% (inactive). With `COc1ccc(S(=O)(=O)N2CCCN(S(=O)(=O)c3ccc(OC)c(OC)c3)CC2)cc1OC` the activity change, negative = inhibition was 0.269% (inactive). With `CCCSc1ccc2nc(NC(=O)OC)[nH]c2c1` the activity change, negative = inhibition was -54.3% (inactive) and -5.56% (inactive). In the case of `c1ccc(Oc2nc(NC3CCCCC3)c3[nH]cnc3n2)cc1`, the activity change, negative = inhibition is reported as -6.74% (inactive). With `CC[C@@H]1OC(=O)C[C@@H](O)[C@H](C)[C@@H](O[C@@H]2O[C@H](C)[C@@H](O)[C@H](N(C)C)[C@H]2O)[C@@H](CCN2C[C@H](C)C[C@H](C)C2)C[C@@H](C)C(=O)/C=C/C(C)=C\[C@@H]1CO[C@@H]1O[C@H](C)[C@@H](O)[C@@H](OC)[C@H]1OC` the activity change, negative = inhibition was 17.5% (inactive). With `COc1cccc2c1C(=O)c1c(O)c3c(c(O)c1C2=O)C[C@@](O)(C(C)=O)C[C@@H]3O[C@H]1C[C@H](N)[C@H](O)[C@H](C)O1` the activity change, negative = inhibition was -66.8% (inactive) and -6.1% (inactive) and -91.6% (active). For `COc1cc([C@@H]2Oc3c(O)cc([C@H]4Oc5cc(O)cc(O)c5C(=O)[C@@H]4O)cc3[C@H]2CO)ccc1O`, the activity change, negative = inhibition was -10.5% (inactive). With `C[C@]12CC[C@@H]3c4ccc(O)cc4C[C@@H](CCCCCCCCCS(=O)CCCC(F)(F)C(F)(F)F)[C@H]3[C@@H]1CC[C@@H]2O` (stereo partly drawn) the activity change, negative = inhibition was -83.4% (active). With `CC(C)N(C[C@H]1O[C@@H](n2cnc3c(N)ncnc32)[C@H](O)[C@@H]1O)C1CC(CCc2nc3ccc(C(C)(C)C)cc3[nH]2)C1` (stereo partly drawn) the activity change, negative = inhibition was 8.46% (inactive) and -64.1% (inactive). In the case of `NC1[C@H]2CN(c3nc4c(cc3F)c(=O)c(C(=O)O)cn4-c3ccc(F)cc3F)C[C@@H]12` (stereo partly drawn), the activity change, negative = inhibition is reported as -37.5% (inactive). For `CC/C(=C(\c1ccccc1)c1ccc(OCCN(C)C)cc1)c1ccccc1`, the activity change, negative = inhibition was 13.1% (inactive) and -14.7% (inactive) and -6.44% (inactive). For `C=CC(=O)Nc1cccc(Nc2nc(Nc3ccc(NC4CN(CCF)C4)cc3OC)ncc2C(F)(F)F)c1`, the activity change, negative = inhibition was -9.1% (inactive). In the case of `CC(C)[C@](O)(c1ccc2cc(OC(F)F)c(OC(F)F)cc2c1)c1cn[nH]n1`, the activity change, negative = inhibition is reported as 29.6% (inactive). For `CCOC(=O)C1CN(Cc2ccccc2)C(=O)C1=O` (stereo not drawn), the activity change, negative = inhibition was 16.6% (inactive) and 1.66% (inactive). With `CC(C)Cn1cnc2c1c(=O)n(C)c(=O)n2C` the activity change, negative = inhibition was 12.6% (inactive). With `CC(C)CC1C(=O)N2CCC[C@H]2C2(O)O[C@](NC(=O)C3C=C4c5cccc6[nH]c(Br)c(c56)C[C@H]4N(C)C3)(C(C)C)C(=O)N12` (stereo partly drawn) the activity change, negative = inhibition was -3.42% (inactive). With `O=c1oc2cc(O)ccc2c2oc3cc(O)ccc3c12` the activity change, negative = inhibition was 13.4% (inactive). For `COc1ccc(S(=O)(=O)Nc2nnc(CC(C)C)s2)cc1`, the activity change, negative = inhibition was 16.5% (inactive). With `COc1ccc(Nc2ncnc3ccc(OC)cc23)cc1` the activity change, negative = inhibition was 3.66% (inactive) and 3.52% (inactive). For `CCN(CC)CCCC(C)Nc1nc(C)cc(Nc2ccc3nc(C)cc(N)c3c2)n1` (stereo not drawn), the activity change, negative = inhibition was -14.9% (inactive). With `C[C@]1(Cn2ccnn2)C(C(=O)O)N2C(=O)CC2S1(=O)=O` (stereo partly drawn) the activity change, negative = inhibition was 0.084% (inactive). In the case of `Cc1cccc(C)c1NC(=O)c1cc(S(N)(=O)=O)c(Cl)cc1O`, the activity change, negative = inhibition is reported as 15.4% (inactive). In the case of `CCOC(=O)[C@@H](N)Cc1ccc(-c2cc(O[C@H](c3ccc(Cl)cc3-n3ccc(C)n3)C(F)(F)F)nc(N)n2)cc1`, the activity change, negative = inhibition is reported as -85% (active). For `COc1cc(OC)c(NC(=O)Nc2cc(C)on2)cc1Cl`, the activity change, negative = inhibition was 4.07% (inactive) and 26.1% (inactive). In the case of `COc1cc2ncnc(Nc3cccc(O)c3)c2cc1OC`, the activity change, negative = inhibition is reported as 10.5% (inactive). With `CC(C)(C(=O)NCC(F)(F)C(F)(F)F)C(=O)N[C@@H]1C(=O)Nc2ccccc2-c2ccccc21` the activity change, negative = inhibition was -88.1% (active). In the case of `Cc1cc(OCc2nnc(SC3CCCC3)n2-c2cccnc2)ccc1-c1ccc(S(C)(=O)=O)cc1`, the activity change, negative = inhibition is reported as -79.2% (active). For `CC(C)CCCCC(=O)NC(CCN)C(=O)NC(C(=O)NC(CCN)C(=O)NC1CCNC(=O)C(C(C)O)NC(=O)C(CCN)NC(=O)C(CCN)NC(=O)[C@H](CC(C)C)NC(=O)[C@@H](CC(C)C)NC(=O)C(CCN)NC1=O)C(C)O` (stereo partly drawn) ({Heptanoyl(6-Me)}-[ξDab][ξT][ξDab][ξDab][ξDab][dL]L[ξDab][ξDab][ξT]; lactam 4-C), the activity change, negative = inhibition was 5.64% (inactive). With `O=C(O)CCc1c(C(=O)O)[nH]c2cc(Cl)cc(Cl)c12` the activity change, negative = inhibition was 12.5% (inactive). For `Clc1ccc(C(Cn2ccnc2)OCc2ccsc2Cl)c(Cl)c1` (stereo not drawn), the activity change, negative = inhibition was -28.7% (inactive) and -2.79% (inactive). With `COc1ccc2c(c1)OC1(O)COc3cc(OC)c(OC)cc3C1=C2` (stereo not drawn) the activity change, negative = inhibition was 10.6% (inactive). With `Nc1nc(NCCc2ccc(O)cc2)nc2nc(-c3ccco3)nn12` the activity change, negative = inhibition was -78.9% (active) and -90.1% (active). In the case of `CN(C)c1cc(NC(=O)CNC(C)(C)C)c(O)c2c1C[C@H]1C[C@H]3[C@H](N(C)C)C(=O)C(C(N)=O)C(=O)[C@@]3(O)C(=O)C1C2=O` (stereo partly drawn), the activity change, negative = inhibition is reported as 5.81% (inactive). For `O=C(c1c(O)c2ccc(Cl)cc2[nH]c1=O)C1CC1`, the activity change, negative = inhibition was 3.48% (inactive) and 5.32% (inactive). In the case of `NCC[C@@H](O)C(=O)N[C@@H]1C[C@H](N)[C@@H](O[C@H]2O[C@H](CN)[C@@H](O)[C@H](O)[C@H]2O)[C@H](O)[C@H]1O[C@H]1O[C@H](CO)[C@@H](O)[C@H](N)C1O` (stereo partly drawn), the activity change, negative = inhibition is reported as 22.8% (inactive). With `CCN(CC)CC1CCN(c2ncc3ncnc(Nc4ccc(F)c(Cl)c4)c3n2)CC1` the activity change, negative = inhibition was -13.4% (inactive) and 3.34% (inactive). With `Nc1nc(=O)n([C@H]2C[C@@H](O)[C@@H](CO)O2)cc1Cl` the activity change, negative = inhibition was 7.28% (inactive). In the case of `CS(=O)(=O)CCNCc1ccc(-c2ccc3ncnc(Nc4ccc(OCc5cccc(F)c5)c(Cl)c4)c3c2)o1`, the activity change, negative = inhibition is reported as -64.5% (inactive) and -82.3% (active). With `C=C[C@]1(C)C[C@@H](OC(=O)CSC2C[C@H]3CC[C@@H](C2)N3C)[C@]2(C)[C@H](C)CC[C@]3(CCC(=O)[C@H]32)[C@@H](C)[C@@H]1O` (stereo partly drawn) the activity change, negative = inhibition was -18.6% (inactive).
